This note sets out measurements from PubChem BioAssay.

The structures appear in SMILES notation. Values joined by “and” are separate entries in the source; they are usually repeats but may differ in a detail not shown here. Identical values can stand only once. For part of these data: Results with a measured potency or affinity are listed apart. Active and inactive are the calls of the source. Rule as the data show it, unless noted: active = parasite load remaining mostly below about 12% (no sharp cut-off); inactive = mostly above about 10%.

By viability is commonly meant a read-out of living cells in per cent, often relative to untreated cells. The term inhibition denotes the relative decrease from the control value, in per cent.

The nature of assay [1]: P. berghei load reduction in hepatocytes – cell-based, HepG2, luciferase luminescence, HepG2 viability, primary screen (AID 624349).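 Also: 100% = mean of DMSO negative control wells on the same plate.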 The settings on record: P. berghei liver stage in HepG2, luciferase luminescence, concentration not given here; parasite load remaining: stronger effect = lower value; viability: measured here: HepG2 viability without parasites.
The target in assay [2] is 6-phosphogluconate dehydrogenase, decarboxylating (Homo sapiens) (UniProt P52209). Nature of the assay: inhibition of human phosphogluconate dehydrogenase – biochemical, recombinant enzyme, NADPH absorbance, primary screen (AID 1159550;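 active = at least 20% inhibition of 6-phosphogluconate dehydrogenase activity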). The settings on record: recombinant 6PGD, NADPH absorbance 341 nm; at 10 µM; stronger effect = higher value.
Chain of 6-phosphogluconate dehydrogenase, decarboxylating (Homo sapiens) (P52209 whole entry, looked up): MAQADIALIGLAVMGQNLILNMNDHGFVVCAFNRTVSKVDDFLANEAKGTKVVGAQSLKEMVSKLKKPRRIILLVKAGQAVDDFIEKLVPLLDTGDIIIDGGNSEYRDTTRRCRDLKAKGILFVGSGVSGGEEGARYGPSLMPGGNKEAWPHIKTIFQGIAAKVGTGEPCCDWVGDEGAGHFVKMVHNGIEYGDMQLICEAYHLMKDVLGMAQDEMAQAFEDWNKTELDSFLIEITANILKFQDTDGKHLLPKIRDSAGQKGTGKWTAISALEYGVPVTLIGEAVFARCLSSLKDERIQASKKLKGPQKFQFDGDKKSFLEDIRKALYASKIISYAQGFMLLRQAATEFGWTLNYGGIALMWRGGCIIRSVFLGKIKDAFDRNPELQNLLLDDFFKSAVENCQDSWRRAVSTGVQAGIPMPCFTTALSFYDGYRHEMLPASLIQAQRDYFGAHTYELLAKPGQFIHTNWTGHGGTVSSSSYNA
The nature of assay [3]: EMT-state selective cytotoxicity in co-culture – imaging, PC-3E GFP, TEM4-18 mCherry, primary screen (AID 1345086;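 active = compounds killing one labelled cell type while sparing the other, by normalised counts and ratio limits, not self-fluorescent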;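 as to all read-outs here: cells exposed to compound for 72 h before imaging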;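 as to red/green cell ratio (normalised): normalised mesenchymal count divided by normalised epithelial count so high means epithelial killing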). The note with it: PC-3E GFP / TEM4-18 mCherry co-culture, imaging cell counts, at 1 µM; for red/green cell ratio (normalised): actives lie on both sides, counts scaled to control wells, 1 = unselective.
Assay [4] in a line: viability loss with induced miR-34 in A549 – imaging, A549 dox-inducible miR-34, nuclei and caspase counts, primary screen (AID 1347080;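 active = compounds whose cell count with miR-34 switched on is under 0.7 times the count with it off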). The settings on record: A549 miR-34 inducible, Hoechst nuclei count, 48 h.
Assay [5] in a line: MELAS cybrid and Rieske KO viability enhancers – cell-based, MELAS cybrids, Rieske KO mouse fibroblasts, CellTiter-Glo, primary screen (AID 1508586;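 active = mean z-score across replicates of 1.96 or higher in either the MELAS or the Rieske mutant cell line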;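 also: z relative to plate mean and SD of compound and empty wells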). The settings on record: low glucose.
The target in assay [6] is Mitogen-activated protein kinase 7 (Homo sapiens) (UniProt Q13164). Nature of the assay: Gal4-ERK5 driven luciferase induction – cell-based, HTS, primary screen (AID 1508626;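 active = luciferase signal above three times the same-plate solvent-only control wells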;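 also: luciferase driven by Gal4-ERK5 fusion binding five Gal4 sites before minimal TATA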). The note with it: HeLa Gal4-ERK5 transactivation, 18 h, at 5 µM, stronger effect = higher value.
Chain of Mitogen-activated protein kinase 7 (Homo sapiens) (Q13164 whole entry, looked up, the tested form may be a part): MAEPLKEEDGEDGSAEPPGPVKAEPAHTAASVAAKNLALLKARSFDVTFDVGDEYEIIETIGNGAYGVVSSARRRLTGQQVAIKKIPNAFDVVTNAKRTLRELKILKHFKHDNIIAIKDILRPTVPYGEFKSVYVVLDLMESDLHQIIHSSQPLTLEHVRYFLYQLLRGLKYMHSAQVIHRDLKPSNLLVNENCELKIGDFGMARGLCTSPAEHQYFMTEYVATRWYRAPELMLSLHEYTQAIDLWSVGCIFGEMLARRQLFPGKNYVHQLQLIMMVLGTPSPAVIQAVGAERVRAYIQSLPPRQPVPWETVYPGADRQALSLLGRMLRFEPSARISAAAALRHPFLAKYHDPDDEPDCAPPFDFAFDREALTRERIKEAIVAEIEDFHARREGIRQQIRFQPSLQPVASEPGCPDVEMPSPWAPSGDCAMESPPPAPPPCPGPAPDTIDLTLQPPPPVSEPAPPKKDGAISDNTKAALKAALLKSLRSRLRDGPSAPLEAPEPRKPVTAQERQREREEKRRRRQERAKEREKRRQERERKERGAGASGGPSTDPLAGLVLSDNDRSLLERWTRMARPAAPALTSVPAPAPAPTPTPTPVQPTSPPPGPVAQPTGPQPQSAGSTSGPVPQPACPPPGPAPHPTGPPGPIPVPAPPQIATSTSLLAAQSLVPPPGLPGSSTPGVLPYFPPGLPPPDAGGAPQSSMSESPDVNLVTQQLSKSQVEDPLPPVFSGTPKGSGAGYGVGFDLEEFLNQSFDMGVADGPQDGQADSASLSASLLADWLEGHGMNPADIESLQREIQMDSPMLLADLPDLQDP
Assay [7] can be described thus: compounds altering circadian rhythm period length – cell-based, LOPAC library, luminescence reporter (AID 2774; call rule not given here;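 also: values are relative to mean of DMSO wells on each plate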). The settings on record: circadian reporter cells, at 7 µM, actives lie on both sides.
The subject of assay [8] is Hepatitis C virus NS3 helicase. Nature of the assay: blockers of NS3h binding to ssDNA – biochemical, fluorescence polarization, LOPAC1280 library, primary screen (AID 687035; in the data active = inhibition above about 37%). The note with it: Purified HCV NS3 helicase, Cy5-dT15 ssDNA binding fluorescence polarization; stronger effect = higher value; concentration not given here.
The nature of assay [9]: blockers of cellular phospholipid synthesis – cell-based, LOPAC library, screen 4, primary screen (AID 1347384; call rule not given here). The note with it: animal cells, phospholipid biosynthesis inhibition screen; at 10 µM.
The nature of assay [10]: galactose survival enhancers in mitochondrial complex I cybrids – cell-based, galactose medium, ATP luminescence, primary screen (AID 1645843;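 active = z-score of at least 1.8 in each of two replicates, scored against plate mean and spread of sample wells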;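 also: positive z means more ATP and so rescue of galactose-driven cybrid death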). The settings on record: complex I mutant cybrid cells, 72 h, stronger effect = higher value.
Assay [11] in a line: blockers of polyQ-driven CASP3 activation – cell-based (AID 1583). The settings on record: polyglutamine-induced caspase-3 activation, cell assay; stronger effect = higher value;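 tested at 10 µM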.
A short description of assay [12]: yeast 75Q aggregation reduction – 75Q-TubU reporter (AID 1593). The settings on record: Yeast 75Q polyglutamine aggregation reporter.
Assay [13] can be described thus: restoration of touch response, mutant HTT neurons – whole organism, C. elegans mechanosensory neurons, N-terminal huntingtin (AID 1599). The note with it: C. elegans polyQ-huntingtin mechanosensory neurons, stronger effect = higher value.
Assay [14] in a line: blockers of cytochrome c efflux from mitochondria – biochemical, purified mitochondria (AID 1603).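 Also: mouse liver mitochondria challenged with calcium chloride; signal normalized to the plate average as 100%.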 The settings on record: stronger effect = lower value.
Assay [15] is described as follows: polyglutamine aggregate formation blockers (AID 1604). The settings on record: polyglutamine-induced protein aggregation inhibition assay; stronger effect = higher value; tested at 2.5 µM.
Assay [16] is described as follows: glutamate transport activators, MN-1 cells, MN-1 cell line (AID 1612).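 Also: tested at 1 µM final; 0% = mean of DMSO vehicle wells on each plate; positive means more glutamate uptake than control and negative means less.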 The note with it: MN-1 motor neuron cells, stronger effect = higher value.
The nature of assay [17]: GFP-Q80 aggregate reduction, neuronal-like cells, cell-based, NGF-treated PC12, GFPQ80 (AID 1614).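 Also: lower means fewer inclusions and 0 means no inclusions at all.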 The note with it: PC12 NGF-treated GFP-polyQ80 inclusion reduction.
A short description of assay [18]: 75Q-TubH aggregate inhibition, S. cerevisiae, yeast (AID 1616). The note with it: S. cerevisiae 75Q-TubH polyglutamine aggregation suppression; stronger effect = higher value.
Assay [19] has as its target NAD(+) hydrolase SARM1 (Homo sapiens) (UniProt Q6SZW1). Nature of the assay: blocking NAD cleavage by SARM1 SAM-TIR – cell lysate, NAD-Glo luminescence (AID 1508614;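 active = compound whose remaining NAD level is above about 45 nM, limit read from the data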;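 also: higher remaining NAD means stronger inhibition of SARM1 NADase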). The note with it: SAM-TIR HEK293T lysate NADase, at 1 µM, stronger effect = higher value.
The mark [20] stands for this setting: measured here: epithelial PC-3E GFP cell survival.
Setting [21] is: measured here: mesenchymal TEM4-18 mCherry cell survival.
[22] abbreviates: stronger effect = lower value, cell number ratio, induced over uninduced.
Where [23] appears, read: measured here: relative caspase fold change +Dox/-Dox.
Setting [24] is: measured here: total cells with miR-34 induction, stronger effect = lower value.
Where [25] appears, read: measured here: total cells without miR-34 induction.
Where [26] appears, read: MELAS cybrid survival, CellTiter-Glo 48 h, stronger effect = higher value.
Where [27] appears, read: Rieske KO mouse fibroblast survival, CellTiter-Glo 72 h.

Chain of NAD(+) hydrolase SARM1 (Homo sapiens) (Q6SZW1 whole entry, looked up): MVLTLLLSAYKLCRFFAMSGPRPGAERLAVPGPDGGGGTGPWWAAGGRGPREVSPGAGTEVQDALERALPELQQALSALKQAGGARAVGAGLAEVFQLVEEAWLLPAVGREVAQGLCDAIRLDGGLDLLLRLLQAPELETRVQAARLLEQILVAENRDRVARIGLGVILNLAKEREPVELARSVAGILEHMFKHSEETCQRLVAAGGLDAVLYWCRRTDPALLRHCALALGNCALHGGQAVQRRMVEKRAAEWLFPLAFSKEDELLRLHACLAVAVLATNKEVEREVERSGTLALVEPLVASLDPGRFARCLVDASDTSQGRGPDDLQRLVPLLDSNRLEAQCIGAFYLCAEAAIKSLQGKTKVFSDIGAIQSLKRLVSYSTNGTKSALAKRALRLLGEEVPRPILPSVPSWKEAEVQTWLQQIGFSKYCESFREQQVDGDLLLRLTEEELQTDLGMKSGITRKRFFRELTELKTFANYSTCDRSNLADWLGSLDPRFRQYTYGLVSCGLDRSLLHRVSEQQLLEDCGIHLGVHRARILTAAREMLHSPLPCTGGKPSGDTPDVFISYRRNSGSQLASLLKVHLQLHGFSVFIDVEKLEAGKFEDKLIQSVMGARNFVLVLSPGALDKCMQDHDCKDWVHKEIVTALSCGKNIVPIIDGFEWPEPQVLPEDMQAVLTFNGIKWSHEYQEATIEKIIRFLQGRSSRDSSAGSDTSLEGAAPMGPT

For the molecule `COc1cc2c(cc1OC)-c1cc3ccc(OC)c(OC)c3c[n+]1CC2`, the parasite load remaining in [1] was 110% (inactive) and 92.2% (inactive) and 65.3% (inactive). Moreover, the viability in [1] is 114% and 73.3% and 79.6%. Further, the inhibition in assay [2] is -0.646% (inactive) and 1.04% (inactive). In [3], the red/green cell ratio (normalised) is 0.85 (inactive) and 0.9 (inactive). Also, the normalised cell number in assay [3] (setting [20]) is 1.04 and 1.09; in assay [3] (setting [21]), 0.88 and 0.98. Also, the fold change in assay [4] (setting [22]) was 0.898 (inactive) and 1 (inactive); in assay [4] (setting [23]), 1.49 and 0.581. The cell count is 8980 and 7680 in assay [4] (setting [24]); 9990 and 7660 in assay [4] (setting [25]). For the same molecule, the results for the z-score in assay [5] (setting [26]) and in [5] (setting [27]) were -0.0781 (inactive) and 0.0197, respectively. Besides, the luciferase signal in assay [6] is 352 AU (active).

`NCCCCN=C(N)N`: in assay [7], the period change is 0.06 h (inactive). Besides, the parasite load remaining in [1] is 166% (inactive). In addition, the viability in assay [1] was found to be 87.2%. The values for the inhibition in [8] and in [2] were 1% (inactive) and -2.27% (inactive), respectively. For the same molecule, the red/green cell ratio (normalised) in assay [3] is 0.84 (inactive). Also, the normalised cell number came to 1.01 in assay [3] (setting [20]) and 0.85 in assay [3] (setting [21]). The fold change was 1.06 (inactive) in assay [4] (setting [22]) and 2.32 in assay [4] (setting [23]). Besides, the cell count turned out to be 10300 in assay [4] (setting [24]) and 9670 in assay [4] (setting [25]). The result in [9] was inactive. Moreover, in assay [6], the luciferase signal is 64 AU (inactive). The z-score in assay [10] is 0.245 (inactive).

`Cn1c(=O)[nH]c2ncn(C)c2c1=O`: the inhibition was 15.7% in assay [11], -3% (inactive) in [8] and -14.1% (inactive) in assay [2]. The molecule also came in with a score in assay [12] of 1.32. The same molecule displayed a rescue above control in [13] of -11.3. The cytochrome c release ratio in [14] came to 1.26. Moreover, the inhibition of aggregation in assay [15] stood at 52.4%. Besides, in assay [16], the glutamate uptake change amounted to 1.28%. The inclusion score in assay [17] amounted to 2. The aggregation suppression score in assay [18] was 1.3. In [7], the period change is -0.1 h (inactive). In assay [3], the red/green cell ratio (normalised) is 0.89 (inactive). Also, the normalised cell number in assay [3] (setting [20]) turned out to be 1.01; in assay [3] (setting [21]), 0.9. Moreover, the figures for the fold change in assay [4] (setting [22]) and in assay [4] (setting [23]) were 0.988 (inactive) and 1.17, respectively. Further, the results for the cell count in assay [4] (setting [24]) and in assay [4] (setting [25]) were 9800 and 9920, respectively. The call in assay [9] was inactive. Also, the z-score in [10] is 0.31 (inactive).

With `CC(=O)Oc1ccccc1C(=O)Oc1ccccc1C(=O)O`, the parasite load remaining in assay [1] is 36.8% (inactive) and 92.5% (inactive). Besides, in assay [1], the viability was 53.8% and 90.5%. Besides, the inhibition in assay [2] was 14.2% (inactive). Also, in assay [3], the red/green cell ratio (normalised) was 1.07 (inactive). Moreover, the normalised cell number in [3] (setting [20]) was 0.97; in [3] (setting [21]), 1.04. Moreover, the fold change in assay [4] (setting [22]) was 0.938 (inactive); in [4] (setting [23]), 0.828. The values for the cell count in assay [4] (setting [24]) and in [4] (setting [25]) were 8700 and 9270, respectively. Further, the z-score in assay [5] (setting [26]) is -0.224 (inactive); in assay [5] (setting [27]), 0.071. Also, the luciferase signal in assay [6] is 48 AU (inactive).

Consider `CN[C@H](CC(=O)O)C(=O)O`, for which the inhibition in assay [11] was 0.95%; in assay [8], -2% (inactive); in assay [2], 6.3% (inactive). The same molecule returned a score in assay [12] of 1.4. Also, in assay [13], the rescue above control was -9. Also, the cytochrome c release ratio in [14] turned out to be 0.78. Also, the inhibition of aggregation in [15] is 80.3%. In addition, the glutamate uptake change in assay [16] is -1.67%. The molecule further registered an inclusion score in [17] of 2. The aggregation suppression score in assay [18] stood at 1.66. The period change in [7] is -0.09 h (inactive). In addition, the parasite load remaining in assay [1] was 161% (inactive). Besides, in assay [1], the viability came to 83.1%. In addition, the red/green cell ratio (normalised) in assay [3] was 1.02 (inactive). Moreover, the normalised cell number amounted to 1.12 in assay [3] (setting [20]) and 1.15 in [3] (setting [21]). The fold change in [4] (setting [22]) was 1.06 (inactive); in assay [4] (setting [23]) it was 0.738. For the same molecule, the cell count stood at 10900 in assay [4] (setting [24]) and 10300 in assay [4] (setting [25]). Further, the outcome in assay [9] was inactive. Also, in assay [6], the luciferase signal was 56 AU (inactive). In [10], the z-score is 0.495 (inactive).

Regarding `Cc1cc(/C=C/c2ccc3cc(N(C)C)ccc3[n+]2C)c(C)n1-c1ccccc1`, the results for the inhibition in assay [11] and in assay [2] were 21.2% and 5.46% (inactive), respectively. This molecule had a score in [12] of -2.18. For the same molecule, in assay [13], the rescue above control was determined as 0. In assay [14], the cytochrome c release ratio was found to be 0.75. Also, the inhibition of aggregation in assay [15] was -12.8%. Moreover, in assay [16], the glutamate uptake change is -15.7%. Besides, the aggregation suppression score in [18] is -0.227. For the same molecule, the parasite load remaining in [1] was 0.35% (inactive) and 0.64% (inactive). Moreover, in assay [1], the viability is 46.6% and 62.4%. For the same molecule, the red/green cell ratio (normalised) in [3] is 2.7 (active). Further, the figures for the normalised cell number in [3] (setting [20]) and in [3] (setting [21]) were 0.4 and 1.08, respectively. For the same molecule, the fold change in assay [4] (setting [22]) is 1.07 (inactive); in assay [4] (setting [23]), 0.697. Besides, the cell count in assay [4] (setting [24]) stood at 1790; in assay [4] (setting [25]) it was 1670. In addition, the remaining NAD in assay [19] is 10 nM (inactive). In assay [6], the luciferase signal was 28 AU (inactive).

For `O=c1c2ccccc2oc2ccccc12`, the inhibition in assay [2] is 0.222% (inactive). Also, the red/green cell ratio (normalised) in [3] is 1.1 (inactive). Besides, the normalised cell number in assay [3] (setting [20]) was found to be 0.96; in assay [3] (setting [21]) it was 1.06. Moreover, the figures for the fold change in assay [4] (setting [22]) and in [4] (setting [23]) were 0.991 (inactive) and 0.506, respectively. Also, the values for the cell count in assay [4] (setting [24]) and in [4] (setting [25]) were 7550 and 7620, respectively. The z-score in [5] (setting [26]) was -0.409 (inactive); in [5] (setting [27]), -0.0965. In addition, the luciferase signal in assay [6] is 64 AU (inactive).
